Measured values: PubChem BioAssay (NCI)
The panel holds about 83,000 compounds, 20% with a hit somewhere; the sample as a whole holds those more often.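 Growth was measured after 48 h exposure to one concentration of compound in 96-well plates. Values under 10 count as active.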 Unmarked numbers belong to inactive results. Active and inactive are the calls of the source.

Each compound was assayed on UACC-62 melanoma (assay: NCI-60 one-dose screen, 48 h (100 = growth as untreated, 0 = no growth, -100 = all killed)). Settings: 10 µM unless noted.

Row | SMILES | growth
1 | Nc1c(C(=O)Nc2cccc3ccccc23)sc2nc3c(cc12)COCC3 | 30.2%
2 | C#CCOC(=O)[C@]1(C)CCC[C@]2(C)[C@H]3C[C@H]4C(C(C)C)=C[C@]3(CC[C@H]21)[C@@H]1C(=O)CCC(=O)[C@@H]14 | 63.1%
3 | COC(=O)c1nc(-c2ccccc2)oc1S(=O)(=O)n1nc(-c2ccccc2)cc1N | 95.2%
4 | Cn1c2ccccc2c2c(OC(=O)c3ccccc3)c3c(nc21)-c1ccccc1C3 | 92.5%
5 | COc1ccc(-c2cc(-c3nnc(SCC(=O)Nc4ccc(/C(C)=N\O)cc4)o3)c3ccccc3n2)cc1 | 106%
6 | COc1ccc(C2CC(c3ccc(OC)cc3O)=NN2c2ccc(S(N)(=O)=O)cc2)cc1 (stereo not given) | 38.1%
7 | CC(=O)c1ccc(NC(=O)CSc2nnc(-c3cc(-c4ccc(Cl)cc4)nc4ccccc34)o2)cc1 | 95.7%
8 | CCOC(=O)c1c(C)nc2c(c1N)/C(=C/c1cccs1)C(=O)N2Cc1ccccc1 | 67.6%
9 | CN(C)[C@@H]1C(=O)C(C(N)=O)=C(O)[C@@]2(O)C(=O)C3=C(O)c4c(O)cc(CN5CCc6ccccc6C5)c(Cl)c4C[C@H]3C[C@@H]12 | -89.5% (active)
10 | O=C1CC23OC(C(O)c4ccccc4N12)C1C(c2ccccc2)=NOC13 (stereo not given) | 28.2%
11 | N#Cc1nc(-c2ccccc2)oc1S(=O)(=O)NCC(c1ccc(Cl)cc1)N1CCCCC1 (stereo not given) | 80.2%
12 | C#C[C@@]1(O)[C@@H](CO)O[C@@H](n2cc(Cl)c3c(N)ncnc32)[C@@H]1O | -54.2% (active)
13 | COc1ccc(-n2cc(COc3ccc4c5ccnc(C)c5n(CC(C)C)c4c3)nn2)cc1 | 71%

These compounds were tested on LOX IMVI melanoma in the same assay as above. Settings: 10 µM unless noted.

Row | SMILES | growth
14 | C=C1C(=O)O[C@H]2[C@H]1CC/C(COC(=O)c1cn(C)c3ccccc13)=C\CC[C@@]1(C)O[C@@H]21 | -86.5% (active)
15 | CCOCCc1c(O)nc(SC)[nH]c1=O | 105%
16 | COc1ccccc1N1CCN(CCCOc2ccc(C(=O)/C=C3/C(=O)Nc4ccccc43)cc2)CC1 | 55.5%
17 | O=C(CCl)N1CCCc2ccccc21 | 99.6%
18 | C#C[C@@]1(O)[C@@H](CO)O[C@@H](n2cc(Br)c3c(N)ncnc32)[C@@H]1O | -56.8% (active)
19 | COc1ccc(C(=O)c2cc(F)c(F)c(OC)c2F)cc1OC(=O)CCl | 34.7%
20 | Cc1ccccc1NC(=O)c1sc2nc(C)c(C(C)O)cc2c1N (stereo not given) | 44.2%
21 | OCCNc1nc(NCCO)nc(Nc2ccc(C3=NN(c4cc(Cl)cc(Cl)c4)C(c4ccc(Cl)cc4)C3)cc2)n1 (stereo not given) | -53.4% (active)
22 | COc1ccc(NC(=O)c2sc3nc(C)c(C(C)=O)cc3c2N)cc1 | 105%
23 | Cc1ccc(-c2nc(C#N)c(S(=O)(=O)N(C)CCO)o2)cc1 | 41.9%
24 | O=C(CSC(=S)N1CCCCC1)Nc1ccccc1 | 94.2%
25 | COc1cc2c(cc1OC)C(Sc1ccc(Cl)cc1)c1c(nc(N)c(C#N)c1N)O2 (stereo not given) | -88.9% (active)
26 | COC(=O)c1cncc(C(=O)Nc2ccc(-n3cnc4ccccc43)cc2)c1 | 96.4%
27 | O=C(/C(=C/c1ccc([N+](=O)[O-])cc1)SCc1ccc(Cl)cc1)c1ccc(F)cc1 | -18.3% (active)
28 | CCOC(=O)c1c(-c2ccc(O)cc2)c(C#N)c2c(C#N)c(N)nn2c1N | 55.2%
29 | COc1cc(C2=NN(C(C)=O)C(c3cccc(Nc4ccnc5cc(C(F)(F)F)ccc45)c3)C2)cc(OC)c1OC (stereo not given) | 53.2%
30 | CC(=O)OC[C@]12CC[C@@H](c3cn(Cc4ccc(Cn5cc([C@@H]6CC[C@]7(COC(C)=O)CC[C@]8(C)[C@H](CC[C@@H]9[C@@]%10(C)CC[C@H](OC(C)=O)C(C)(C)[C@@H]%10CC[C@]98C)[C@@H]67)nn5)cc4)nn3)[C@@H]1[C@H]1CC[C@@H]3[C@@]4(C)CC[C@H](OC(C)=O)C(C)(C)[C@@H]4CC[C@@]3(C)[C@]1(C)CC2 | 97.3%
31 | COc1ccc(/C=C/C(=O)Nc2ncnc3nc[nH]c23)cc1 | 101%
32 | COC(=O)c1ccc2c(c1)NC(=O)[C@@H]1CCCN21 | 88.5%

Row | SMILES | growth
33 | COc1cc(NC(=O)COc2cc(C)nc3ccc(OC)cc23)cc(OC)c1 | 85.8%
34 | CCOC(=O)c1ccc(Nc2ncnc3ccc(NC(=O)c4ccccc4)cc23)cc1 | 87.8%
35 | CCN(CC)CC#CCOC(=O)[C@]1(C)CCC[C@]2(C)[C@H]3C[C@H]4C(C(C)C)=C[C@]3(CC[C@H]21)[C@@H]1C(=O)CCC(=O)[C@@H]14 | 38.7%
36 | N#Cc1c(-c2ccc(F)cc2)nc(N/N=C/c2c[nH]c3ccccc23)nc1N1CCOCC1 | 20.6%
37 | CN1CCN(CC#CCOC(=O)CNC(=O)[C@]23CCC(C)(C)C[C@H]2C2=CC[C@@H]4[C@@]5(C)CC[C@H](O)C(C)(C)[C@@H]5CC[C@@]4(C)[C@]2(C)CC3)CC1 | 81.3%
38 | Nc1c(C(=O)Nc2cccc3ccccc23)sc2nc3c(cc12)COCC3 | 42.7%
39 | C#CCOC(=O)[C@]1(C)CCC[C@]2(C)[C@H]3C[C@H]4C(C(C)C)=C[C@]3(CC[C@H]21)[C@@H]1C(=O)CCC(=O)[C@@H]14 | 78.8%
40 | COC(=O)c1nc(-c2ccccc2)oc1S(=O)(=O)n1nc(-c2ccccc2)cc1N | 72.3%
41 | Cn1c2ccccc2c2c(OC(=O)c3ccccc3)c3c(nc21)-c1ccccc1C3 | 88.3%
42 | COc1ccc(-c2cc(-c3nnc(SCC(=O)Nc4ccc(/C(C)=N\O)cc4)o3)c3ccccc3n2)cc1 | 97.7%
43 | COc1ccc(C2CC(c3ccc(OC)cc3O)=NN2c2ccc(S(N)(=O)=O)cc2)cc1 (stereo not given) | 52.5%
44 | CC(=O)c1ccc(NC(=O)CSc2nnc(-c3cc(-c4ccc(Cl)cc4)nc4ccccc34)o2)cc1 | 46.1%
45 | CCOC(=O)c1c(C)nc2c(c1N)/C(=C/c1cccs1)C(=O)N2Cc1ccccc1 | 36.4%
46 | CN(C)[C@@H]1C(=O)C(C(N)=O)=C(O)[C@@]2(O)C(=O)C3=C(O)c4c(O)cc(CN5CCc6ccccc6C5)c(Cl)c4C[C@H]3C[C@@H]12 | -87.2% (active)
47 | O=C1CC23OC(C(O)c4ccccc4N12)C1C(c2ccccc2)=NOC13 (stereo not given) | 37.8%
48 | N#Cc1nc(-c2ccccc2)oc1S(=O)(=O)NCC(c1ccc(Cl)cc1)N1CCCCC1 (stereo not given) | 21.9%
49 | C#C[C@@]1(O)[C@@H](CO)O[C@@H](n2cc(Cl)c3c(N)ncnc32)[C@@H]1O | -72.5% (active)
50 | COc1ccc(-n2cc(COc3ccc4c5ccnc(C)c5n(CC(C)C)c4c3)nn2)cc1 | 77.3%
